Assay results from PubChem BioAssay (EPA / NIEHS).
Inconclusive results are not listed. Where a structure was tested more than once in an assay, its records may differ in their call. Calls of active or inactive are those of the source. Rule for the calls, unless noted: active = hit-call score of the fitted dose curve at least 0.9, where 1 is the maximum; inactive = score below 0.9.

Legend:
[1] = CCTE_Shafer_MEA_dev_spike_duration_mean: CCTE's Neural Network Formation Assay for Mean Spike Duration, Shafer Lab (AID 2284051);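 note: mean network spike duration pooled as area under curve over DIV 5 to 12 recordings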;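 for AC50: potency for a decrease in mean network spike duration versus DMSO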
How it was run: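 With DMSO as baseline, loss of mean network spike duration was scored from extracellular recordings of rat cortical neurons on MEA plates. Exposure spanned plating to DIV 12; the four recording days were collapsed into one AUC value.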

[2] = CCTE_Shafer_MEA_dev_per_network_spike_spike_number_mean: CCTE's Neural Network Formation Assay for Mean Number of Spikes in a Network Spike, Shafer Lab (AID 2284053);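 for AC50: fitted as decrease in spikes per network spike relative to DMSO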
How it was run: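 First, rat cortical cells (1.5 x 10^5/well) were seeded onto MEA wells; second, dosing began at plating and was refreshed on DIV 5 and 9; finally, network-spike spike counts across DIV 5–12 were summarized as AUC.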

[3] = CCTE_Shafer_MEA_dev_per_network_spike_spike_percent: CCTE's Neural Network Formation Assay for Percent of Spikes in a Network Spike, Shafer Lab (AID 2284054)
How it was run: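 Primary rat cortical neurons on 16-electrode MEA wells (PEI-coated, laminin at plating), exposed from day 0 with renewal at DIV 5 and 9; spikes within 0.05 s of network-spike peaks over total spikes, AUC across days 5, 7, 9, 12.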

[4] = CCTE_Shafer_MEA_dev_LDH: CCTE's Lactate Dehydrogenase Assay for Cytotoxicity in the Neural Network Formation Assay, Shafer Lab (AID 2284068; active = hit-call score of the fitted dose curve at least 0.9, where 1 is the maximum;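 note: exposure for twelve days from plating with re-dosing on DIV 5 and 9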)
How it was run: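 Developing rat cortical networks on MEA plates are exposed to compound for 12 days from plating. LDH activity is measured spectrophotometrically, with DMSO as baseline.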

[5] = CCTE_Shafer_MEA_dev_AB: CCTE's Alamar Blue Assay for Cytotoxicity in the Neural Network Formation Assay, Shafer Lab (AID 2284083; active = hit-call score of the fitted dose curve at least 0.9, where 1 is the maximum;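 note: resazurin reduction fluorescence as viability of cultured neurons; twelve days of exposure from plating with re-dosing on DIV 5 and 9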)
How it was run: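 Cytotoxicity companion to the developmental MEA: primary rat cortical neurons, 12-day exposure starting day 0, compound refreshed DIV 5 and 9; resazurin fluorescence, fitted against DMSO vehicle.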

[6] = CCTE_Shafer_MEA_dev_mutual_information_norm: CCTE's Neural Network Formation Assay for Mutual Information Normalization, Shafer Lab (AID 2284091);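 for AC50: mutual information between electrodes summarised as area under curve across four recording days; potency is for a decrease in mutual information relative to DMSO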
How it was run: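 Rat cortical cultures, 48-well MEA, continuous exposure DIV 0–12 with full media/compound change DIV 5 and 9. Readout: inter-electrode mutual information, AxIS adaptive spike detection; AUC across DIV 5/7/9/12 recordings; DMSO baseline, negative fitting direction.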

DIO2 (gene 1734) = assay: CCTE_GLTED_hDIO2: CCTE's human Deiodinase 2 (DIO2) Inhibition Assay, Great Lakes Toxicology and Ecology Division (GLTED) Lab (AID 2284050; active = hit-call score of the fitted dose curve at least 0.9, where 1 is the maximum)
How it was run: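 hDIO2 enzyme + test chem, 3 h → free iodide from substrate; step 2: Sandell-Kolthoff (Ce IV reduction by As, iodide-catalysed), spectrophotometric read. Triplicate plates; DMSO = baseline.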

DIO3 (gene 1735) = assay: CCTE_GLTED_hDIO3: CCTE's human Deiodinase 3 (DIO3) Inhibition Assay, Great Lakes Toxicology and Ecology Division (GLTED) Lab (AID 2284055; active = hit-call score of the fitted dose curve at least 0.9, where 1 is the maximum;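 note: potency is for inhibition seen as loss of released iodide signal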)
How it was run: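 Absorbance from the Sandell-Kolthoff reaction reports iodide released by human DIO3 during a 3-hour incubation with chemical. Inhibition scored as signal loss against DMSO controls.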

Measured: AC50

OCC(F)(F)C(F)(F)C(F)(F)C(F)(F)C(F)(F)C(F)(F)C(F)(F)C(F)(F)CO
active: [1] 15 µM | [4] 23.3 µM | [5] 24.4 µM
inactive: [2] | [3] | [6]

C=CC(=O)OCC(F)(F)C(F)(F)C(F)(F)C(F)(F)C(F)(F)C(F)(F)C(F)(F)C(F)F
active: DIO2 (gene 1734) 10.3 µM

OCC(O)CC(F)(F)C(F)(F)C(F)(F)C(F)(F)F (configuration not stated)
inactive: [1] | [2] | [3] | [6]

OCC(F)(F)C(F)(F)C(F)(F)C(F)(F)C(F)(F)C(F)(F)CO
inactive: [1] | [2] | [3] | [4] | [6]

NC(=O)C(F)(F)C(F)(F)C(F)(F)C(F)F
inactive: [1] | [2] | [3] | [4] | [6]

OC(O)C(F)(F)C(F)(F)F
inactive: [1] | [2] | [3] | [4] | [6]

O=S(=O)(O)CCC(F)(F)C(F)(F)C(F)(F)C(F)(F)F
inactive: [1] | [2] | [3] | [4] | [6]

C=CC(=O)OCC(F)(F)C(F)(F)C(F)(F)COC(=O)C=C
active: DIO2 (gene 1734) 26.3 µM | [1] 5.18 µM | [2] 4.72 µM | [3] 4.56 µM | DIO3 (gene 1735) 45.1 µM | [4] 5.84 µM | [5] 7.96 µM | [6] 1.73 µM

FC(F)(F)C(F)(F)C(F)(F)C(F)(F)C(F)(F)C(F)(F)C(F)(F)CCI
inactive: [1] | [2] | [3] | [4] | [6]

NC(=O)C(F)(F)C(F)(F)C(F)(F)F
inactive: [1] | [2] | [3] | [4] | [6]

NC(O)(C(F)(F)F)C(F)(F)F
inactive: [1] | [2] | [3] | [4] | [6]

NC(=O)C(F)(F)C(F)(F)C(F)(F)C(F)(F)C(N)=O
inactive: [1] | [2] | [3] | [4] | [6]

CNS(=O)(=O)C(F)(F)C(F)(F)C(F)(F)C(F)(F)C(F)(F)C(F)(F)C(F)(F)C(F)(F)F
inactive: [1] | [2] | [3] | [4] | [6]

C=C(C)C(=O)OCC(F)(F)C(F)(F)C(F)(F)C(F)F
active: DIO2 (gene 1734) 34 µM | DIO3 (gene 1735) 14.2 µM

CCCCCCCCCCCCC[N+](C)(C)Cc1ccccc1
active: DIO2 (gene 1734) 22.2 µM | DIO3 (gene 1735) 17 µM

CO[Si](C)(CCC(F)(F)C(F)(F)C(F)(F)C(F)(F)C(F)(F)C(F)(F)F)OC
inactive: [1] | [2] | [3] | [4] | [6]

CCN(CCO)S(=O)(=O)C(F)(F)C(F)(F)C(F)(F)C(F)(F)C(F)(F)C(F)(F)C(F)(F)C(F)(F)F
inactive: [1] | [2] | [3] | [4] | [5] | [6]
active: [4] 10.1 µM

CCCCCCCC/C=C\CCCCCCCC(=O)OCC(O)CO (configuration not stated)
active: DIO2 (gene 1734) 38.5 µM | DIO3 (gene 1735) 21.3 µM
